# Sampled rows, rich in hits. Any-hit rate of the full collection: about 4.5%.
# PrPC TRFRET: inhibitors of human cell surface prion protein PrPC | P04156 | TR-FRET read-out | inhibition, % at 13.8 µM | 370,000 compounds, 0.43% hits | AID 720596; in the data active = inhibition above about 24%; also: 0% = median of the test wells and 100% = reference compound wells
# PrP UTR inh: suppresses PrP 5' UTR mRNA reporter expression | cell-based PrP 5' UTR mRNA reporter, plate reader | inhibition, % (no concentration beside the values) | 340,000 compounds, 0.35% hits | AID 488862; in the data active = inhibition above about 52%; also: 0 = median of the neutral control wells
# BJeLR lethal: kills HRASV12-expressing BJeLR cells | BJeLR (HRASV12) viability, CellTiter-Glo ATP luminescence, 48 h | 300,000 compounds, 0.17% hits | inhibition, % (concentration not given with the values); in the data active = inhibition above about 50%
# Mtb FBA inh: Mtb fructose-bisphosphate aldolase inhibition. P9WQA3. purified M. tuberculosis FBA, fluorescence read-out. inhibition, % at 1 µM. 360,000 compounds, 2.3% hits; in the data active = inhibition above about 27%;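 also: 0% = vehicle and 100% = reference inhibitor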
# GDH-TPI counter: GDH-TPI coupled enzyme inhibition counter-screen; inhibition, % at 4.8 µM; 360,000 compounds, 1.2% hits; GDH-TPI coupled enzyme counterscreen, NADH absorbance; in the data active = inhibition above about 30%;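 also: 0% = DMSO wells and 100% = wells lacking the enzyme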
# PfHsp40 yeast: compounds rescuing yeast from Plasmodium falciparum HSP40 toxicity; 340,000 compounds, 0.68% hits; S. cerevisiae expressing PfHsp40, growth rescue, ATP luminescence; growth rescue, % at 12.5 µM; in the data active = growth rescue above about 28%, passing the limit was not always enough;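 also: yeast W303a lacking pdr1 and pdr3 grown in galactose medium; growth measured after three days at 30 °C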
# PrPC TRFRET cf: cell surface PrPC inhibition, TR-FRET confirmation; 1,500 compounds, 65% hits; cell surface PrPC level; shares compounds with PrPC TRFRET; AID 743200; inhibition, % at 13.8 µM; in the data active = inhibition above about 25%
# LD9 tox: kills or reduces viability of LD9 cells in PrPc counter-screen | LD9 cells cytotoxicity, luminescence viability | inhibition, % at 13.8 µM | shares compounds with PrPC TRFRET | AID 743201 | 1,500 compounds, 29% hits; in the data active = inhibition above about 9.5%
# Active calls of the source: *; nt = no result shown.
SMILES,PrPC TRFRET,PrP UTR inh,BJeLR lethal,Mtb FBA inh,GDH-TPI counter,PfHsp40 yeast,PrPC TRFRET cf,LD9 tox
CCn1c(COc2ccc(Cl)cc2)nnc1SCC(=O)Nc1ccc(Oc2ccccc2)cc1,-2.1,nt,nt,nt,nt,nt,nt,nt
Cc1nnc(NC(=O)CSc2nc(C(C)C)nc3ccccc23)s1,28.7*,-15.8,7.6,-2.9,1.9,-0.9,78.4*,-3.7
COc1cccc(CNC(=O)Cn2cc([N+](=O)[O-])cn2)c1,-6.2,-6.6,5.3,2.2,18.6,-1.8,nt,nt
Cc1cc(NC(=O)C(C)Sc2nc(-c3cccs3)nc3ccccc23)no1 (stereo not given),42.5*,-15.7,nt,3.4,13.5,0.4,102.1*,-4.2
CCOc1ccc(NC(=O)C2CCCN(S(=O)(=O)c3ccc4c(c3)C(C)(C)C(=O)N4C)C2)cc1 (stereo not given),39.2*,nt,nt,0.8,5.2,nt,32.7*,-4.2
COc1ccc(NC(=O)c2cccc(Oc3ccccc3)c2)cn1,26.0*,-25.5,10.3,1.3,-10.0,5.6,10.0,0.9
Cc1cc(NCCCn2ccnc2)n2nc(C)c(-c3ccc(Cl)cc3)c2n1,44.1*,nt,-3.9,11.3,6.1,-0.3,1.9,9.7*
CCNC(=O)C1(C)CCCN(C(=O)c2ccc(C(F)(F)F)nc2C)C1 (stereo not given),-2.6,nt,nt,-1.8,2.7,nt,nt,nt
COCc1c(C(=O)N2CCc3ccccc32)oc2ccccc12,26.0*,-14.8,3.4,-7.7,3.0,-0.5,3.1,-4.4
Clc1ccc2oc(-c3ccccc3)nc2c1,-0.3,-130.2,-3.6,2.3,5.2,-0.2,nt,nt
N#Cc1c(-c2ccccc2)nc(SCC(=O)NC2CCCCC2)[nH]c1=O,36.1*,2.9,nt,3.7,-0.9,1.9,39.4*,-9.8
COc1cccc2c1OCC(CN1CCN(CCC(C)C)C(CCO)C1)=C2 (stereo not given),0.5,2.2,-9.4,4.2,5.6,0.5,nt,nt
CCCCCCCC(=O)NNC(=O)Cc1ccccc1,nt,-19.1,-3.4,-2.1,-10.1,0.2,nt,nt
C[C@H](O)[C@@H]1C(=O)N2CCc3c([nH]c4ccccc34)[C@@H]2C[C@@H]1N(C)C(=O)Nc1ccc(Br)cc1,-5.6,nt,nt,nt,nt,nt,nt,nt
COc1ccc(N2CCN(c3cc(C)nc4ccc(OC)cc34)CC2)cc1,-4.0,-5.8,-6.0,0.7,-0.8,0.6,nt,nt
S=C(Nc1ccccc1)Nc1ccc(Br)cc1,24.6*,nt,-0.3,0.3,7.8,3.1,19.8,4.8
Cn1c(=O)c(C(=O)CSc2nncs2)c(N)n(Cc2ccccc2)c1=O,66.0*,5.0,3.8,-1.1,-1.2,-0.4,64.8*,1.8
CCC(CC)C(=O)OCC(=O)C1(O)CCC2C3CCC4=CC(=O)CCC4(C)C3C(O)CC21C (stereo not given),-2.7,6.1,nt,-2.6,-0.5,-1.2,nt,nt
Cn1cnnc1SCC(=O)c1c(N)n(Cc2ccccc2)c(=O)n(C)c1=O,35.8*,-24.3,3.4,-0.2,5.0,-1.0,18.6,-7.0
NC(c1csc(NC(=O)Nc2cccc(Cl)c2)n1)C1CCCCC1 (stereo not given),25.6*,nt,nt,2.3,4.9,nt,23.4,-3.0
CC(C)c1ccccc1NC(=O)[C@@H]1CCCN1S(=O)(=O)c1cccc2cccnc12,10.5,nt,nt,nt,nt,nt,nt,nt
CCN(Cc1ccccc1)C(=O)C1C2C=CC3(CN(Cc4ccccc4)C(=O)C13)O2 (stereo not given),8.6,nt,nt,nt,nt,nt,nt,nt
CNC(=O)NC(=O)CSc1nc(-c2cccs2)c(C#N)c(=O)[nH]1,120.0*,-51.1,1.7,1.6,-1.9,-0.5,123.7*,-3.4
CSc1nc(-c2cccs2)c(C#N)c(=O)[nH]1,58.9*,-41.2,-5.9,1.9,26.9,-0.7,87.3*,-0.9
CC(=O)N1c2ccc(S(=O)(=O)N3CCCC(C(=O)Nc4cc(C)cc(C)c4)C3)cc2CC1C (stereo not given),35.5*,-0.8,7.2,4.8,6.2,-0.5,57.9*,-4.6
SMILES,PrPC TRFRET,PrP UTR inh,BJeLR lethal,Mtb FBA inh,GDH-TPI counter,PfHsp40 yeast,PrPC TRFRET cf,LD9 tox
CN(C)S(=O)(=O)n1cnc([C@@H]2[C@H]3C(=O)OC[C@@H]3C[C@@]23N=CN(Cc2ccccc2)C3=O)c1,0.9,-19.0,nt,-0.8,-0.8,-0.8,nt,nt
CN(CC(=O)Nc1ccc(F)cc1)C(=O)COC(=O)CN1C(=O)NC2(CCCC2)C1=O,7.5,-5.2,6.8,3.7,9.8,-0.5,nt,nt
CCCC1CCC2(CCCN2CCOC(=O)Nc2ccc(F)cc2)CC1 (stereo not given),-4.9,nt,nt,nt,nt,nt,nt,nt
CCn1c(N)c(C(=O)NC)sc1=S,-5.6,1.8,-7.1,-0.8,4.9,-0.2,nt,nt
O=C1C(Cl)=C(Nc2ccc3cn[nH]c3c2)C(=O)c2ccccc21,70.9*,nt,87.2*,-2.1,13.0,-0.8,22.4,98.3*
COc1ccc(Nc2nnc(Cc3ccncc3)c3ccccc23)c(OC)c1,-8.5,-10.8,6.4,2.1,1.4,0.8,nt,nt
O=C(CSc1nnc(-c2ccccc2)n1-c1ccccc1)Nc1cccc2ccccc12,6.7,nt,nt,nt,nt,nt,nt,nt
COC(=O)[C@H](CC(C)C)N1Cc2nnn(Cc3ccccc3)c2-c2cc(F)ccc2S1(=O)=O,7.8,nt,nt,nt,nt,nt,nt,nt
ClCCn1c(CCl)nc2ccc(Cl)cc21,9.5,nt,nt,-1.1,1.3,nt,nt,nt
CN1C(=O)C2(Nc3ccccc3-c3nc4ccccc4n32)c2ccccc21 (stereo not given),-12.1,-15.1,-1.6,2.0,11.7,2.1,nt,nt
O=C1CSc2ccccc2N1,12.0,17.9,nt,2.0,-5.1,0.0,nt,nt
c1ccc(CCSc2nnc(-c3cccnc3)n2Cc2ccccc2)cc1,4.5,nt,nt,nt,nt,nt,nt,nt
CC(C)(C)c1ccc(S(=O)(=O)Nc2ccc(Cc3ccncc3)cc2)cc1,28.4*,-15.8,-2.4,-3.1,8.5,4.7,44.1*,6.7
N#Cc1ccc(NC(=O)Nc2ccc(Cl)cc2)cc1,26.6*,-39.5,12.3,-1.6,-1.5,0.2,32.4*,16.2*
Cc1ccc(C(=O)NC(=S)NNC(=O)c2ccccc2O)cc1,0.4,-11.7,-2.3,-0.2,16.0,-0.9,nt,nt
COC(=O)C1CN(Cc2cn(CCOC(C)=O)nn2)CCS(=O)(=O)N1Cc1ccc(F)cc1 (stereo not given),-1.7,nt,nt,nt,nt,nt,nt,nt
CN1C(=O)C(C)(C)c2cc(S(=O)(=O)N3CCCC(C(=O)NCc4ccc(F)cc4)C3)ccc21 (stereo not given),29.1*,-27.2,9.6,0.4,1.4,-0.2,40.1*,3.6
O=C(NC(=S)Nc1ccccc1[N+](=O)[O-])c1ccccc1,-4.6,-37.2,0.9,-5.0,3.2,0.2,nt,nt
CCO[C@H]1OC(C(=O)NCc2nc3ccccc3[nH]2)=C[C@@H](C2CCCCC2)[C@@H]1CCCO,43.6*,-10.9,-2.4,-1.8,5.2,-0.2,25.2*,0.5
CC(C)c1nc(SCC(=O)Nc2nc3c(s2)CCCC3)c2ccccc2n1,60.3*,-9.1,0.3,0.2,5.3,22.2,74.8*,-0.9
CCCCC(=O)NC(c1ccccc1)c1ccc2cccnc2c1O (stereo not given),29.1*,21.4,25.3,-1.5,4.1,-1.2,26.9*,19.2*

# Source: PubChem BioAssay
